Exocytosis inh = LAMP-1 surface exposure blockers, TALL-104 cells – cell-based, flow cytometry, MLPCN library, primary screen | TALL-104 LAMP-1 surface exposure; cells stimulated with thapsigargin and PMA | inhibition, % at 10 µM | 360,000 compounds, 0.66% hits | AID 651702, 2012;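 active = inhibition above about 55%, limit read from the data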
TLR9-MyD88 inh = inhibitors of TLR9-MyD88 association in cells, primary screen, cell-based, CHO, BLA complementation, fluorescence; Toll-like receptor 9 (Homo sapiens) + Myeloid differentiation primary response protein …; CCF4 FRET ratio; inhibition, % at 4.98 µM; 340,000 compounds, 0.21% hits; AID 504734, 2011;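 active = inhibition above the mean over all tested compounds plus 3 SD, cut at about 21% in these data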;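 note: 0% = DMSO only wells and 100% = clavulanate BLA inhibitor control wells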
ABHD5-PLIN5 inh = ABHD5-PLIN5 interaction inhibitors, primary screen, cell lysate, split luciferase complementation, luminescence; Split G. princeps luciferase complementation, 4 h; 360,000 compounds, 0.78% hits; inhibition, % at 4 µM; Perilipin-5 (Homo sapiens) + 1-acylglycerol-3-phosphate O-acyltransferase ABHD5 (Homo …;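 active = inhibition above the mean inhibition across every tested compound plus 3 SD, cut at about 22% in these data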;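 note: 0% = DMSO only wells and the 100% control is not disclosed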
NOD2-RIPK2 inh = NOD2-RIPK2 binding disruptors in cells, primary screen, fluorescence, CHO cells, BLA complementation; 360,000 compounds, 0.38% hits; Receptor-interacting serine/threonine-protein kinase 2 (Homo sapiens), O43353; inhibition, % at 4.98 µM; AID 624267, 2012; CCF4 ratio; in the data active = inhibition above about 21%;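 note: 0% = vehicle only and 100% = reference blocker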
TLR4 MyD88 comp = inhibitors of TLR4-MyD88 association in cells, primary screen, cell-based, HeLa CL3-4, BLA complementation, FRET ratio; Toll-like receptor 4 (Homo sapiens) + Myeloid differentiation primary response protein …; HeLa CL3-4 TLR4/MyD88 BLA complementation; inhibition, % at 8.4 µM; 200,000 compounds, 0.18% hits; AID 861, 2007; in the data active = inhibition above about 25%;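 note: 0% = vehicle and 100% = reference inhibitor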
PRMT1 FP inh = PRMT1 methyltransferase inhibitors, primary screen, biochemical, fluorescence polarization; Protein arginine N-methyltransferase 1 (Homo sapiens), Q99873; recombinant PRMT1, activity-based probe fluorescence polarization; inhibition, % at 2.79 µM; 370,000 compounds, 1.3% hits; AID 652257, 2013;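 active = inhibition above about 21% made by adding two undisclosed values, limit read from the data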
ABHD5 PLIN5 conf = ABHD5-PLIN5 interaction inhibitors, confirmation, biochemical, luminescence; inhibition, % at 4 µM; shares compounds with ABHD5-PLIN5 inh; 2,200 compounds, 67% hits; in the data active = inhibition above about 23%;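 note: 0% = DMSO vehicle wells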
HNF4 split-luc = HNF4 dimerization inhibitors, counter-screen for ABHD5-PLIN5 interaction inhibitor project, biochemical, split-luciferase complementation, luminescence | shares compounds with ABHD5-PLIN5 inh | inhibition, % at 4 µM | 2,200 compounds, 77% hits;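 active = mean inhibition across replicate wells exceeding the computed hit threshold, cut at about 13% in these data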;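 note: light from luciferase halves that rejoin when HNF4 fusion proteins dimerize; 0% = DMSO only wells and the 100% control is not given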
Target sequence (P41235 whole entry, looked up, the tested form may be a part): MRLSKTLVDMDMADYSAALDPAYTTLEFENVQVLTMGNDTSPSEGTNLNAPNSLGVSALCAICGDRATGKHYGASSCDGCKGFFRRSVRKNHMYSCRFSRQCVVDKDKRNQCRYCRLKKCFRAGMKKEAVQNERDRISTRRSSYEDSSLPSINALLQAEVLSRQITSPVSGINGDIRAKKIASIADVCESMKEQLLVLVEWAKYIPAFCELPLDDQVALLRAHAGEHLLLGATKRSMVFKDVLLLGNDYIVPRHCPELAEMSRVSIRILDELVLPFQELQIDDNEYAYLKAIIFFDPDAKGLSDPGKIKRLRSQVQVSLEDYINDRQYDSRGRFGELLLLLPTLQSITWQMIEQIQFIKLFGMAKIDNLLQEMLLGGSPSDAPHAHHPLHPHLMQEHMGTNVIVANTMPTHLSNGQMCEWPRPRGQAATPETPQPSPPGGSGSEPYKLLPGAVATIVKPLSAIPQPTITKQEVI
Active calls of the source: *; / = no result given. Only some compounds are listed: those with a hit (about 2.6% of all), similar ones and a draw of the others.

SMILES	Exocytosis inh	TLR9-MyD88 inh	ABHD5-PLIN5 inh	NOD2-RIPK2 inh	TLR4 MyD88 comp	PRMT1 FP inh	ABHD5 PLIN5 conf	HNF4 split-luc
Cc1ccc(CNC(=O)CCc2nnc(Cc3ccc(-c4ccccc4)cc3)o2)o1	-1	0	28*	-6	2	2	10	5
COc1ccc(NC2=CC(c3ccc(OC)c(OC)c3)N(c3ccc(OC)cc3)C2=O)cc1 (configuration not stated)	0	-1	-11	-5	-4	8	/	/
CCOC(=O)[C@]12CCC=C1N(Cc1ccc(Cl)cc1Cl)C(=O)[C@H](CC(=O)NCc1cccc(C(F)(F)F)c1)C2	34	/	25*	-2	/	1	21	1
COCCCNC(=O)C[C@H]1C(=O)N(Cc2ccc(OC)cc2)C2=CCCCC[C@@]21C(=O)OC	/	/	/	/	/	-12	/	/
COC(=O)C(CC(=O)c1ccc(C)cc1)n1cccn1 (configuration not stated)	5	-2	5	-5	/	-1	/	/
C=CCNC(=O)/C(C#N)=C/c1c(C)nn(-c2ccc(Cl)cc2)c1Cl	-3	2	34*	-2	3	-1	41*	45*
CCOC(=O)CCCNC(=O)OC1CCC12CCC(c1ccccc1)CC2 (configuration not stated)	/	/	/	/	/	5	/	/
Cc1ccc(S(=O)(=O)N2C[C@H]3n4c(=O)ccc(=O)n4C[C@H](OC(=O)NCc4ccccc4F)[C@@]3(O)C2)cc1	-2	-1	25*	1	/	0	49*	42*
Cc1cccc(C(=O)Nc2ccc(C(=O)/C=C/c3cccnc3)cc2)c1	14	6	68*	6	13	3	102*	102*
C=CCNc1oc(-c2cccc(Cl)c2)nc1C#N	18	5	24*	7	/	0	47*	41*
COc1cc2c(cc1NC(=O)CC1SC(N3CCCC3)=NC1=O)oc1ccccc12 (configuration not stated)	0	3	29*	11	-2	-1	16	10
COc1cccc(N(C)C(=O)[C@@H](C2CC2)[C@@H](O)c2ccc3ccccc3c2)c1	/	/	/	/	/	-1	/	/
Cc1csc(N=Nc2ccc(N(C)C)cc2)[n+]1[O-]	7	5	29*	-4	/	-2	26*	32*
C#CCNC(=O)C1=C[C@H](C2CCCCC2)[C@@H](CCCO)[C@H](OCC)O1	43	1	101*	-11	-16	-3	3	1
CCOc1cc(/C=C2/COc3ccccc3C2=O)ccc1OCC(=O)N(C)C	-4	-9	25*	-2	-10	0	71*	67*
CN(NC1OC(=O)c2ccccc21)c1ccc(Cl)cc1[N+](=O)[O-] (configuration not stated)	2	-6	-4	3	/	2	/	/
Cc1cc2c(nc1C)CCCN2S(=O)(=O)c1ccc(C#N)cc1	/	/	/	/	/	2	/	/
Cc1ccc(/C=N/n2c(COc3ccccc3)n[nH]c2=S)cc1	42	11	0	-10	/	12	/	/
O=S1(=O)c2ccc(N3CCC[C@@H]3CO)cc2OCCCN1C1CC1	/	/	/	/	/	-5	/	/
CCOC(=O)c1cc2c(=O)n3ccccc3nc2n(Cc2ccco2)c1=NC(=O)c1ccccc1OC	5	-3	44*	0	6	4	20	73*
COc1cc(/C=C(\C#N)C(=O)NC2CCCCC2C)ccc1OS(=O)(=O)c1ccc(C)cc1 (configuration not stated)	-2	-4	38*	1	8	3	67*	49*
O=C(N/N=C/c1ccoc1)c1ccccc1F	10	2	6	-6	/	3	/	/
CCN(CC)C(=O)CC[C@@H]1CC[C@]2(CCCN(Cc3ccccn3)C2)O1	/	/	/	/	/	-2	/	/
CCOC(=O)COc1ccc(Br)cc1/C=C/c1[nH]c(=O)[nH]c(=O)c1[N+](=O)[O-]	3	14	65*	1	-4	5	76*	85*
Cc1cccc(NC(=O)CSc2nnc(-c3cnccn3)n2Cc2ccco2)c1	2	-2	68*	11	5	20	11	11
SMILES	Exocytosis inh	TLR9-MyD88 inh	ABHD5-PLIN5 inh	NOD2-RIPK2 inh	TLR4 MyD88 comp	PRMT1 FP inh	ABHD5 PLIN5 conf	HNF4 split-luc
CCOC(=O)[C@]12CCCC=C1N(CCCOC)C(=O)[C@@H]2CC(=O)NCc1ccccc1	/	/	/	/	/	0	/	/
Cc1ccccc1/[N+]([O-])=C/c1cccs1	-3	3	0	-2	-14	6	/	/
COc1cccc(/C=C/C(=O)c2ccc(NC3=NCCCS3)cc2)c1	0	-9	45*	-4	2	1	74*	63*
COC(=O)C1=C(C)N(CC(C)C)C(=S)NC1c1cccc(OC)c1 (configuration not stated)	/	/	/	/	/	2	/	/
CC(Oc1ccc(Br)cc1)C(=O)N1CCC(C(N)=O)CC1 (configuration not stated)	1	6	45*	2	12	-1	10	7
S=C(NCCc1ccccn1)NC1CC2CCC1C2 (configuration not stated)	-5	4	62*	-3	/	-10	1	-2
Cc1cc(C)n2c(Nc3ccc4c(c3)OCCO4)c(-c3cc4ccccc4o3)nc2n1	20	/	6	-4	/	3	/	/
O=C(Nc1ccccc1C(F)(F)F)OC1CCC12CCC(c1ccccc1)CC2 (configuration not stated)	/	/	/	/	/	-2	/	/
Cc1ccc(Cl)cc1NC(=O)C[n+]1ccc(Cc2ccc([N+](=O)[O-])cc2)cc1	0	-13	24*	-2	3	-3	15	-2
O=C1/C(=C/c2ccccc2[N+](=O)[O-])COc2ccccc21	84*	-4	58*	13	14	8	79*	76*
O=C(/C=C/c1ccccc1)CC(O)(c1ccccc1)C(F)(F)C(F)F (configuration not stated)	9	-4	82*	2	6	0	98*	77*
NC(=O)Cn1c(=O)n(CCCC(=O)NC2CCN(Cc3ccccc3)CC2)c(=O)c2ccccc21	-1	-8	-14	1	5	-4	/	/

Compound activity deposited in PubChem by several laboratories.
